An excerpt weighted towards active compounds, which were near 18% of everything screened.
TGFb SMAD3 inh = blocks TGF-b signaling. HepG2 CAGA-GFP TGF-b/SMAD3 reporter, GFP fluorescence, 18 h; TGF-beta stimulated, 500 pg/mL final. Potency, µM (highest dose often 46.1 µM), without a hit: top-dose activity, negative = inhibition, hits mostly inhibitors. hit rate 1.2% among 410,000; further: potency means the concentration at half of the fitted maximal effect; on the % scale 0 is the no-effect control and ±100 the full control effect; nearly all actives have a fitted effect of over 65% in size
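Inhibition of TGF-beta-driven CAGA-GFP reporter expression in HEPG2 cells is measured by cellular GFP fluorescence after 18 h stimulation with 500 pg/mL recombinant TGF-beta in 1% FBS medium at 37 degrees C.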
HepG2 viability = kills HepG2 cells in TGF-b inhibitor counter-screen; hit rate 0.76% among 410,000; HepG2 CAGA-GFP viability, ATP luminescence, 18 h; Potency, µM (titrated, usually from 46.1 µM), for the others: at the top dose activity change, negative = cytotoxicity, usual class: cytotoxic; further: potency means the concentration at half of the fitted maximal effect
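CellTiter-Glo luminescence gave cytotoxicity after 18 hours at 37 degrees C. The cells were HepG2 CAGA-GFP in 1% FBS DMEM, stimulated with 500 pg/mL TGF-beta after compound addition. %Activity was normalised to no-cell wells (complete cell-killing) and DMSO (no toxicity), and curves were fitted and classified.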
TDP1 cell CPT = growth inhibition of DT40 Tdp1-/-;hTDP1 cells with camptothecin (screen for TDP1 inhibitors); chicken DT40 Tdp1-/-;hTDP1 cells + 20 nM CPT, ATP luminescence, 48 h; Potency, µM (highest dose often 46.2 µM), without a hit: top-dose activity change, negative = growth inhibition, hits mostly inhibitors; hit rate 12% among 420,000; AID 686979; further: potency means the concentration at half of the fitted maximal effect; on the % scale 0 is the no-effect control and ±100 the full control effect; nearly all actives have a fitted effect of over 55% in size
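Cell growth measured by CellTiter-Glo luminescence after a minimum 48 h, 37 C compound exposure with 20 nM CPT in Tdp1-knockout DT40 cells stably expressing hTDP1, seeded 400/well; qHTS titration format.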
DT40 TDP1 no CPT = qHTS for Inhibitors of human tyrosyl-DNA phosphodiesterase 1 (TDP1): qHTS in cells in absence of CPT; hit rate 15% among 420,000; Potency, µM (titrated, usually from 46.2 µM), without a hit: top-dose activity change, negative = growth inhibition, most hits filed as inhibitors; DT40 Tdp1-/- hTDP1 cells, no CPT, ATP luminescence, 48 h; further: potency means the concentration at half of the fitted maximal effect; on the % scale 0 is the no-effect control and ±100 the full control effect; nearly all actives have a fitted effect of over 55% in size
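Cells were dispensed at 400 per well, compounds added by pin tool, plates incubated ≥48 hr at 37 °C, then CellTiter-Glo added for 30 min at room temperature before luminescence reading. Line: DT40 Tdp1-/- complemented with hTDP1; camptothecin omitted.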
TDP1 inh = inhibitors of human tyrosyl-DNA phosphodiesterase TDP1. recombinant TDP1, AlphaScreen DNA substrate cleavage. Potency, µM (titrated, usually from 130 µM), without a hit: at the highest dose activity change, negative = inhibition, hits mostly inhibitors. hit rate 0.28% among 350,000; further: potency means the concentration at half of the fitted maximal effect; on the % scale 0 is the no-effect control and ±100 the full control effect; nearly all actives have a fitted effect of over 40% in size
Target sequence (Q9NUW8 whole entry, looked up): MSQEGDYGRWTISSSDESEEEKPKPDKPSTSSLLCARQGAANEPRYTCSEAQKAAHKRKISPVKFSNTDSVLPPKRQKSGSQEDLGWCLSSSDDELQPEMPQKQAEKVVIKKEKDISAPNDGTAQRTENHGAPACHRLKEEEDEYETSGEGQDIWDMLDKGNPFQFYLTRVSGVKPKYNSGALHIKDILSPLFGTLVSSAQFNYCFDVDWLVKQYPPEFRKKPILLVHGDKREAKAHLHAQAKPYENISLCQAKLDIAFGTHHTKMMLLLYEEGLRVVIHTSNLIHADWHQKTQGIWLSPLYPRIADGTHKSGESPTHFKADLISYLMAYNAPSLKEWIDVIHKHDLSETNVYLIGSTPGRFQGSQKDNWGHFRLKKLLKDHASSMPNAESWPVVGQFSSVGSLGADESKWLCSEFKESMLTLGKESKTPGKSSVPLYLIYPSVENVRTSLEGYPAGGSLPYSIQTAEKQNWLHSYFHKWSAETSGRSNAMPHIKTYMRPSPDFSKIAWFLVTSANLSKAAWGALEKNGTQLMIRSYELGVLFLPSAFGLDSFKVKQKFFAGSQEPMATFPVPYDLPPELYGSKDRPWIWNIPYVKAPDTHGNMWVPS
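E. coli-derived human Tdp1, 1 nM final. Cpd preinc 15 min RT; substrate 15 nM final, 5 min RT; AS bead mix 10 ug/ml final, 10 min RT. Signal loss = tyrosine-FITC cleavage. No-enzyme wells = max signal.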
IL-1B inflam inh = inflammasome signaling inhibition, IL-1 beta readout | activity change, % at 57.5 µM | hit rate 4.7% among 360,000 | THP-1 LPS/ATP IL-1B secretion, AlphaLISA, 16 h; active compounds read low | AID 743279; in the data active means activity change below about -50%; inconclusive means mostly about -30% to -49%; further: on the % scale 0 is the no-effect control and ±100 the full control effect
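Secreted IL-1B measured by AlphaLISA bead assay after 16 h compound exposure of THP-1 cells; compounds (final up to 57.5 uM) added 1 h before LPS (250 ng/mL) and ATP (1.25 mM) stimulation; lower signal means less secretion.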
Active calls of the source: *; [ ] = another dose, or the depositor's remark. Unless noted, the call rests on the fitted dose curve; in most records, active means well fitted curve in the direction sought with a large enough effect; inconclusive means small, poorly fitted or top-dose-only effect, or another doubt; inactive means no such curve, though single readings can be large; an effect the other way counts as inactive or inconclusive.

Screening CCCn1c(NC(=O)c2ccc(F)cc2)nc2ccccc21 returned TGFb SMAD3 inh 20.7%, HepG2 viability 0.2%, TDP1 cell CPT -18.2%, DT40 TDP1 no CPT inconclusive, TDP1 inh 2.4% and IL-1B inflam inh 29.2.
Cc1ccc(NC(=O)NC2CC(=O)N(c3ccc4c(c3)OCCO4)C2)cc1F (stereo not given) was read as TGFb SMAD3 inh -26.0%, HepG2 viability -44.4%, TDP1 cell CPT -1.1%, DT40 TDP1 no CPT inconclusive and IL-1B inflam inh 5.1.
`CC(=O)N(C)c1ccc(NC(=S)Nc2cccc3ccccc23)cc1` gave TGFb SMAD3 inh -3.4%, HepG2 viability 10.7%, TDP1 cell CPT 23.1µM*, DT40 TDP1 no CPT inconclusive, TDP1 inh 4.1% and IL-1B inflam inh 12.6.
`CCN=C1S/C(=C\c2ccc(N3CCOCC3)cc2C)C(=O)N1CC` gave TGFb SMAD3 inh -4.3%, HepG2 viability -10.7%, TDP1 cell CPT 2.91µM*, DT40 TDP1 no CPT 2.31µM*, TDP1 inh 0.0% and IL-1B inflam inh 10.3.
`CCc1ccc(NCc2cc3ccc(OC)cc3n(CC(=O)Nc3ccc(C(C)C)cc3)c2=O)cc1` gave TGFb SMAD3 inh -11.8%, HepG2 viability -5.8% and TDP1 inh 8.5%.
For Cc1cnc(C(=O)N2CCCC(N3CCN(c4cccc(C(F)(F)F)c4)CC3)C2)cn1 (stereo not given) the results were TGFb SMAD3 inh -21.9%, HepG2 viability 0.8%, TDP1 cell CPT 23.1µM*, DT40 TDP1 no CPT inconclusive, TDP1 inh 2.2% and IL-1B inflam inh -62.1*.
Screening CC(C)C(=O)NCC1CCC2(CCN(Cc3ccc(-c4cccc(Cl)c4)o3)CC2)O1 (stereo not given) returned TDP1 cell CPT -24.3% and DT40 TDP1 no CPT inconclusive.
Screening Cc1ccc(COc2ccc(CNCCCN3CCCCCC3=O)cc2)cc1 returned TGFb SMAD3 inh 10.8%, HepG2 viability -19.0%, TDP1 cell CPT inconclusive, DT40 TDP1 no CPT 18.4µM* and IL-1B inflam inh -63.8*.
`OCCOCCN1CCN(Cc2cccc(Oc3ccccc3)c2)CC1` gave TDP1 inh 5.6%.
`Cc1nc(C(=O)NCCCO)cc2c1[nH]c1ccccc12` gave TGFb SMAD3 inh 2.1%, HepG2 viability -4.1%, TDP1 cell CPT inconclusive, DT40 TDP1 no CPT inconclusive and IL-1B inflam inh -8.0.
Screening Cc1ccc(CNC(=O)Cn2cc(C(=O)c3ccc(Cl)cc3)c(=O)c3ccc(C)nc32)cc1 returned TGFb SMAD3 inh -2.3%, HepG2 viability 0.3%, TDP1 cell CPT 16.4µM*, DT40 TDP1 no CPT 16.4µM* and TDP1 inh 2.1%.
For CCC(C)(C)n1nnnc1CN1CCc2ccccc21 the results were TGFb SMAD3 inh -0.7%, HepG2 viability 6.7%, TDP1 cell CPT -10.3%, DT40 TDP1 no CPT -16.0%, TDP1 inh 2.3% and IL-1B inflam inh 9.9.
For COc1ccc(S(=O)(=O)NC2CC(C)(C)NC(C)(C)C2)c2ccccc12 the results were TGFb SMAD3 inh 7.9%, HepG2 viability -24.6%, TDP1 cell CPT inconclusive, DT40 TDP1 no CPT inconclusive, TDP1 inh 0.9% and IL-1B inflam inh -7.4.
Cc1ccc(-c2csc(SCC(=O)c3c(N)n(C4CC4)c(=O)[nH]c3=O)n2)cc1 was read as TGFb SMAD3 inh -12.5%, HepG2 viability -6.3%, TDP1 cell CPT 4.3%, DT40 TDP1 no CPT -12.0%, TDP1 inh -15.0% and IL-1B inflam inh 22.2.
For Cn1c(=O)c2[nH]c(NN=Cc3cccc(Br)c3)nc2n(C)c1=O the results were TGFb SMAD3 inh 2.4%, HepG2 viability -14.9%, TDP1 cell CPT 23.1µM*, DT40 TDP1 no CPT 14.6µM* and IL-1B inflam inh -19.9.
For CCc1ccc(NC(=O)CN2C(=O)CSc3ccc(S(=O)(=O)N(C)C)cc32)cc1 the results were TGFb SMAD3 inh inconclusive, HepG2 viability -11.1%, TDP1 cell CPT -12.5%, DT40 TDP1 no CPT -20.6% and TDP1 inh 5.3%.
Screening CC(C)Cn1c(N)c(C(=O)COC(=O)c2ccc3c(c2)OCCO3)c(=O)n(C)c1=O returned TGFb SMAD3 inh -16.5%, HepG2 viability -33.2%, TDP1 cell CPT 18.4µM*, DT40 TDP1 no CPT 20.6µM*, TDP1 inh 9.1% and IL-1B inflam inh -4.4.
Screening COc1ccc(-c2c(NC(=O)c3ccco3)oc3c(C)cccc3c2=O)cc1OC returned TGFb SMAD3 inh -0.2%, HepG2 viability -5.0%, TDP1 cell CPT inconclusive, DT40 TDP1 no CPT inconclusive, TDP1 inh 4.3% and IL-1B inflam inh -19.8.
`ON=C1C2CC=C(c3ccccc3)C1CCC2` (stereo not given) gave TGFb SMAD3 inh 3.0%, HepG2 viability -34.6%, TDP1 cell CPT inconclusive, DT40 TDP1 no CPT -25.7% and IL-1B inflam inh -58.4*.
COc1ccc(/C=N/NC(=O)c2c(C)nc3ccccn23)cc1[N+](=O)[O-] was read as TGFb SMAD3 inh 3.9%, HepG2 viability -7.6%, TDP1 cell CPT -2.5%, DT40 TDP1 no CPT -8.0%, TDP1 inh 0.0% and IL-1B inflam inh 22.3.
Screening Cc1cccc(OCCC(=O)Nc2ccc(F)c(Cl)c2)c1 returned TGFb SMAD3 inh 0.0%, HepG2 viability -56.6%, TDP1 cell CPT -0.3%, DT40 TDP1 no CPT -7.2%, TDP1 inh -4.7% and IL-1B inflam inh -84.1*.
OCCCn1c(C2CCCN2c2nc(-c3ccc(F)cc3)cs2)nc2cc(C(F)(F)F)ccc21 (stereo not given) was read as TGFb SMAD3 inh inconclusive, HepG2 viability -0.4%, TDP1 cell CPT 8.2µM*, DT40 TDP1 no CPT inconclusive and IL-1B inflam inh -56.8*.
`CN(C)C(=O)c1ccc2c(c1[N+](=O)[O-])C(=O)c1ccccc1C2=O` gave TGFb SMAD3 inh 10µM*, HepG2 viability -46.0%, TDP1 cell CPT 2.91µM*, DT40 TDP1 no CPT 5.8µM*, TDP1 inh 0.0% and IL-1B inflam inh -5.3.
For c1ccc(-c2cn(C[C@H]3CC[C@@H]([C@@H]4CC[C@H](Cn5cc(-c6ccccc6)nn5)O4)O3)nn2)cc1 the results were TGFb SMAD3 inh inconclusive, HepG2 viability 1.2%, TDP1 cell CPT 25.9µM*, DT40 TDP1 no CPT inconclusive and IL-1B inflam inh -14.4.

From PubChem BioAssay
